This excerpt belongs to a sample that is enriched for hits.
Lassa entry inh – Lassa virus entry inhibition. Lassa virus pseudotype entry inhibition, cell reporter. Potency, µM (doses to about 37.9 µM), for inactives: at the highest dose activity change, negative = inhibition, actives largely listed as inhibitors. 300,000 compounds, 1.2% hits; calls by dose curve; tested in HEK293 cells; further: potency means the concentration at half of the fitted maximal effect; on the % scale 0 is the no-effect control and ±100 the full control effect; nearly all actives have a fitted effect of over 50% in size
AMA1-RON2 inh – inhibitors of Plasmodium falciparum AMA1-RON2 interaction; AlphaScreen AMA1-biotinylated RON2 peptide binding; Potency, µM (series often up to 58.2 µM), for the others: at the highest dose activity change, negative = inhibition, usual class: inhibitors; 360,000 compounds, 0.2% hits; AID 720542; active means well fitted inhibition curve with a large enough effect; inconclusive means small, poorly fitted or top-dose-only effect; inactive means no such curve, though single readings can be large or run the other way;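 further: potency means the concentration at half of the fitted maximal effect; 0% = vehicle wells and -100% = peptide control; nearly all actives have a fitted effect of over 45% in size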
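AMA1 (3D7) with his tag at 25 nM final met compounds first, then biotinylated RON2 peptide at 25 nM; detection used donor plus acceptor beads, 10 µg/mL apiece, read by AlphaScreen after 30 min at room temperature.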
CHX counter – counter-screen for Shiga toxin inhibitors: cycloheximide protein synthesis inhibition. cell reporter, cycloheximide protein synthesis inhibition counterscreen. max response, %. 300,000 compounds, 12% hits. AID 2314; in the data active means max response mostly above about 13%, no sharp cut-off; inactive means mostly below about 14%; further: read at 38.3 µM for the half of the compounds with a filed dose; 0% is about no effect
Marburg entry inh – blocks Marburg virus binding to or entry into cells. Potency, µM (doses to about 37.8 µM), inactives show at the highest dose activity change, negative = inhibition, actives largely listed as inhibitors. AID 540276. Marburg virus pseudotyped entry inhibition, cell reporter. 300,000 compounds, 1.8% hits; calls by dose curve; tested in HEK293 cells; further: potency means the concentration at half of the fitted maximal effect; on the % scale 0 is the no-effect control and ±100 the full control effect
Shiga toxin inh – inhibitors of Shiga toxin in Vero cells. Vero cells, Shiga toxin protein synthesis inhibition reporter. inhibition, % at 38.7 µM. 290,000 compounds, 9.2% hits. AID 2315; in the data active means inhibition mostly above about 28%, no sharp cut-off; inactive means mostly below about 43%; further: 0% is about no effect
The depositor's hits bear a star; u = inconclusive; x = no result shown; ! = not confirmed by another sample; [ ] = dose if it differs, or a comment.

SMILES | Lassa entry inh | AMA1-RON2 inh | CHX counter | Marburg entry inh | Shiga toxin inh
O=C(Cc1ccc(F)cc1)N1CCC(c2nc3c(nnn3Cc3ccc(Cl)cc3)c(=O)[nH]2)CC1 | -17.0%[46.1 µM] | x | x | 3.1%[46.1 µM] | x
Cn1c(=O)c(/C=C/c2ccccc2)nc2ccccc21 | -16.4% | 55.0% | 34.2* | u | 73.5*
COc1ccc2[nH]c(C(=O)N/N=C/c3ccc(OC)c(O)c3)cc2c1 | 5.62µM* | 4.8% | 12.0 | u | 20.4
O=C1c2cccc(OCC(=O)N3CCCc4ccccc43)c2CCN1Cc1ccc(Br)cc1 | 20.6µM* | -6.5%[2.32 µM] | 12.3 | u | -4.7
O=c1[nH]cnc2cc(-c3ccc(Br)cc3)sc12 | x | -9.8% | 22.2 | u | 66.1*
COc1ccc(CNC(=O)C2CCN(C(=O)[C@@H]3Cc4ccccc4CN3)CC2)cc1 | x | 0.0% | -7.1 | x | 24.2
Cc1c(NC(=O)Nc2cccs2)cccc1[N+](=O)[O-] | x | 3.7% | 12.2* | x | 32.3
CN(C)c1ccc(/C=C/c2nnnn2-c2ccccc2)cc1 | u | u | 60.6* | u | 108.4*
CCN(CC)c1ccc(NC(=S)NC(=O)c2ccco2)cc1 | u | u | 37.8* | 0.1% | 60.6*
Cc1ccc(NC(=O)N2CCCC2C(=O)NCc2ccc(Cl)cc2)cc1 (stereo not given) | x | 0.0% | -1.8 | x | -9.3
COc1ccc(OC)c(NC(=O)c2cc3sccc3n2C)c1 | 5.4% | -11.2% | 5.6 | -2.5% | 29.1
Cc1ccc2c(CN(C)Cc3cccc(F)c3)cc(=O)oc2c1 | x | 20.9% | 29.7* | x | 87.7*
C[C@H](CO)N1C[C@H](C)[C@H](CN(C)C(=O)Nc2ccccc2F)OCc2cnnn2CCCC1=O | x | -1.9% | x | x | x
CCOc1ccccc1CNC(=O)c1cccc(NC(=O)c2nsc3ccccc23)c1 | 1.1%[46.1 µM] | x | x | x | x
O=C(Nc1ccc(N2CCCCC2)cc1)c1cccnc1Cl | u | -9.2% | 33.3* | 23.1% | 72.4*
Oc1ccccc1/C=N/Nc1nc2ccccc2o1 | u | 120.5% | 62.3* | u | 97.1*
COc1ccc(C(=O)Nc2cccc(NC(=O)c3cccs3)c2)cc1 | x | -5.6% | 24.7* | x | 20.3*
CCOc1ccc(-n2cc(C(=O)N3CCCCCC3)c3cc(OC)c(OC)cc3c2=O)cc1 | 1.4% | 15.3% | -3.1 | -8.7% | -17.6
O=c1cc(C(F)(F)F)[nH]c(=S)n1-c1ccccc1 | -3.2% | 1.3% | 1.4 | 20.8% | -2.1
O=C(CCNC(=O)c1ccc(Cl)cc1)NCCC1=CCCCC1 | u | -11.6% | x | u | x
CN1C(=O)/C(=C/c2cc3c(cc2Br)OCO3)NC1=S | 3.6%[46.1 µM] | 3.7% | -7.1 | u | -5.2
Cc1[nH]c2ccccc2c1C(=O)C(=O)NC1CC1 | -2.8%[46.1 µM] | -1.8% | 48.1* | 11.8%[46.1 µM] | 94.2*
Cc1ccnc(NC(=S)NC(=O)c2cccs2)c1 | u | 29.4% | 77.7* | u | 159.7*
CC(=O)c1cccc(NC(=S)N2CCN(S(=O)(=O)c3ccccc3)CC2)c1 | u | u | 9.7* | 7.8% | 50.4
S=c1[nH]nc(-c2ccc(Cl)cc2Cl)n1Cc1ccccc1 | 4.2% | 62.6% | 3.7 | 31.5% | 20.8
SMILES | Lassa entry inh | AMA1-RON2 inh | CHX counter | Marburg entry inh | Shiga toxin inh
CCCOc1ccc(F)cc1-c1cc(C(=O)NCc2cccs2)[nH]n1 | x | 13.1% | x | x | x
O=C(CSc1cn[nH]n1)Nc1ccc(Cl)cc1Cl | 0.0%[46.1 µM] | 50.1% | 7.8 | 1.6%[46.1 µM] | 32.6
O=C(NC1Cc2ccccc2C1)c1cc(COc2ccc(F)cc2Cl)on1 | x | -5.7% | -4.3 | x | -6.2
CCOC(=O)c1c(CNCCN(CC)CC)n(C)c2cc(Br)c(OC)cc12 | u | -7.9% | -2.6 | 11.2µM*! | -13.2
CCS(=O)(=O)N1Cc2ccccc2CC1C(=O)Nc1ccc(F)c(F)c1 (stereo not given) | -2.0%[46.1 µM] | -3.2% | 37.0* | -2.6%[46.1 µM] | 81.8*
O=S(CC(O)c1ccccc1)c1ccccc1 (stereo not given) | x | -0.6% | x | x | x
COc1ccc(NC(=O)CCCN2C(=O)CCn3nc(-c4cn(C)c5ccccc45)cc32)cc1 | -7.8%[46.1 µM] | x | x | x | x
CCC1CC2C(=O)C(c3nc(C)cs3)=COC2CC1O (stereo not given) | x | x | x | 0.1%[46.1 µM] | x
Cc1cc(NC(=O)c2cc(-c3ccc(OC(C)C)cc3)nc3ccccc23)no1 | 14.2% | -5.1% | 19.9* | 12.2%[46.1 µM] | 38.7
Cc1ccc(NC(=O)NNc2cccc(Cl)n2)cc1 | 12.9% | 10.6% | 2.4 | 1.8% | -7.8
Cc1ccc(Cl)cc1NC(=O)c1oc2ccc(S(=O)(=O)N3CCC4(CC3)OCCO4)cc2c1C | 1.3%[46.1 µM] | x | x | x | x
CC1=C(C(=O)N(C(C)C)C(C)C)CC(CC(=O)NC2CCCCC2)C(=O)N1Cc1ccc(F)cc1 (stereo not given) | x | -0.4% | x | x | x
CC1CCN(S(=O)(=O)c2ccc(NC(=O)CCN3C(=O)C4CC=CCC4C3=O)cc2)CC1 (stereo not given) | x | -11.8% | x | x | x
COc1cccc([C@@H]2NC(=O)CC=C[C@H](C)[C@H](c3cccc(OC)c3)NC(=O)CC=C[C@H]2C)c1 | x | x | x | 15.8%[14.2 µM] | x
Cn1cccc1-c1nc2ccc([N+](=O)[O-])cc2[nH]1 | 0.9% | u | 32.5* | u | 39.7*
O=[N+]([O-])c1cccc(/C=C/c2nc3ccc([N+](=O)[O-])cc3[nH]2)c1 | u | -25.6% | 18.7* | 7.4%[46.1 µM] | 40.6
COc1ccc(C(=O)c2ccccc2)cc1 | -20.8% | -9.6% | 30.6* | u | 44.8
Cc1nc2ccccc2nc(=O)c1NNc1ccccc1 | 9.9% | -5.1% | 20.2* | u | 23.4*
Cc1cc(C)n(-c2ccc(C(=O)NC(C)C)cc2)n1 | 6.4% | 4.5% | -1.1 | 20.0% | 4.7
Cc1ccc(S(=O)(=O)N2CCCC(C(=O)NCCc3ccc(S(N)(=O)=O)cc3)C2)cc1 (stereo not given) | x | -10.7% | -4.7 | -1.9%[46.1 µM] | -0.8
COc1ccc(C(=O)Nc2ccc(C3(C#N)CCCC3)cc2)cc1 | u | 1.8% | 10.3 | 11.3%[14.2 µM] | -9.7
CC(=Nc1ccc(C)cc1C)c1sc2ccccc2c1O | x | 59.0% | 36.5* | x | 119.2*
CC(C)(C)SCCNC(=O)c1ccc(NS(C)(=O)=O)cc1 | 23.6% | 4.4% | 16.4* | 12.3% | 36.1*
CCOC(=O)c1ccc(N=Cc2nc3ccccc3n2C)cc1 | 10.8% | 19.8% | 11.1 | -1.2% | -6.2
OC(COCC1COc2ccccc2O1)CN1CCN(c2ccccc2F)CC1 (stereo not given) | 6.0% | 3.1% | 15.1 | -9.8%[46.1 µM] | -11.8

High-throughput results deposited in PubChem by National Center for Advancing Translational Sciences (NCATS).
